NPSR antagonist – qHTS Assay for Antagonists of the Neuropeptide S Receptor: cAMP Signal Transduction; AID 1461, 2008; Q6W5P4; CHO-NPSR cells, cAMP TR-FRET, antagonist mode; Potency, µM (titrated, usually from 38.3 µM), most hits filed as inhibitors; hit rate 1% among 220,000; also: nearly all actives have a fitted effect of over 50% in size
Target sequence (Q6W5P4 whole entry, looked up): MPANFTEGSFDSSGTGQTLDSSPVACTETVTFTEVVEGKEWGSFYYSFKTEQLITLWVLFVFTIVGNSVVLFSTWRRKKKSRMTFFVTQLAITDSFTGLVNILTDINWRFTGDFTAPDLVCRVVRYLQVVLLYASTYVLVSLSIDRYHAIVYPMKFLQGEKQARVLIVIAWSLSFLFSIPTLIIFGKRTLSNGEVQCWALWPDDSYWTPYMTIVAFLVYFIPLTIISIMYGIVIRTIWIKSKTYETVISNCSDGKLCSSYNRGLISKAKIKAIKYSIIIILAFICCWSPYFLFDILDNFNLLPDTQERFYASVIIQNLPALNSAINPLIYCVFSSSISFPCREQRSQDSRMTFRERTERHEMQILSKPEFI
IMPase Li cell – qHTS Assay for Identifying the Cell-Membrane Permeable IMPase Inhibitors: Potentiation with Lithium; CHO-M1 cells, IP1 TR-FRET (IP-One), carbachol + lithium; Potency, µM (titrated, usually from 59.4 µM), usual class: inhibitors; hit rate 0.35% among 210,000;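 also: IP1 builds up when IMPase is blocked and the TR-FRET signal falls; nearly all actives have a fitted effect of over 50% in size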
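IP1 accumulation measured by competitive TR-FRET in lysed CHO-M1 cells after 30 min compound exposure at 37C, with a small lithium addition to potentiate weak responses. Hill-equation AC50 from ratio and donor-channel data.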
HTT ATP protect – qHTS Multiplex Assay to Identify Dual Action Probes in a Cell Model of Huntington: Cytoprotection (ATP). AID 1471, 2008. hit rate 0.14% among 230,000. Potency, µM (top dose mostly 56.4 µM), usual class: activators. PC12 HTT-Q103 induced, cytoprotection, ATP luminescence, 40 h; also: nearly all actives have a fitted effect of over 45% in size
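Compounds added alongside 100 nM tebufenozide, which induces toxic Q103 huntingtin exon 1-GFP in stable PC12 cells; surviving cells quantified by luminescent ATP measurement. Medium: phenol red-free DMEM, 5% equine and 5% calf serum.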
HttQ103 aggreg – qHTS Multiplex Assay to Identify Dual Action Probes in a Cell Model of Huntington: Aggregate Formation (GFP) | AID 1688, 2009 | PC12 HttQ103-GFP aggregates, Acumen cytometry, 40 h | hit rate 1.1% among 220,000 | Potency, µM (top dose mostly 46.1 µM), hits mostly inhibitors; also: nearly all actives have a fitted effect of over 60% in size
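Using laser scanning cytometry, GFP-positive aggregates were counted after lysis of PC12 cells induced with 100 nM tebufenozide to express HTT exon 1 Q103–GFP. Compounds were tested in titration.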
PNC inhibitor – High Content Assay for Compounds that inhibit the Assembly of the Perinucleolar Compartment; PC3M PTB-GFP, PNC prevalence imaging, 16 h; stronger effect = lower value; activity change (PNC), negative = inhibition, % at 10 µM; AID 2417, 2010; hit rate 3.1% among 140,000;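 active = readout at or below -70, meaning at least 70% loss of cells showing the perinucleolar compartment, a nuclear body marking cancer cells; inconclusive = readout between -30 and a set limit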
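PC3M cells stably expressing PTB-GFP, 750–1000 cells/well, treated 16 h at 37 °C with compound (23 nl of library stock), in duplicate. After paraformaldehyde fixation and Hoechst stain, imaged at 20x; PNC prevalence scored by image analysis.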
IMPase cell inh – qHTS Assay for Identifying the Cell-Membrane Permeable IMPase Inhibitors; Inositol monophosphatase 1 (Rattus norvegicus), P97697; CHO-M1 cells, IP1 accumulation, HTRF TR-FRET ratio; inhibition (IP1 accumulation), % at 46.1 µM; 120,000 tested, under 10 active; AID 901, 2007; active = well fitted curve in the direction sought with a large enough effect in the signal ratio, not every such curve was filed as active; inconclusive = small, poorly fitted or top-dose-only effect, or a change in a side signal; inactive = no such curve, though single readings can be large or run the other way; the % refers to the signal ratio;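 also: cells stimulated with carbachol in lithium chloride buffer; higher means more IMPase inhibition seen as more IP1 and lower FRET ratio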
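Cellular IMPase inhibition is scored as a rise in cytosolic IP1, detected by competitive TR-FRET between d2-labelled IP1 and a europium anti-IP1 antibody. M1-expressing CHO cells were stimulated with carbachol for 30 min at 37C, with lithium (50 mM LiCl) present in the buffer.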
Hits are given with their value; 0 = inactive; ? = inconclusive; - = no result given; [ ] = dose if it differs, or a comment. An excerpt weighted towards active compounds, which were near 3.4% of everything screened. Unless noted, calls follow the shape of the dose curve; as a rule, active = well fitted curve in the direction sought with a large enough effect; inconclusive = small, poorly fitted or top-dose-only effect, or another doubt; inactive = no such curve, though single readings can be large; an effect the other way counts as inactive or inconclusive.

SMILES | NPSR antagonist | IMPase Li cell | HTT ATP protect | HttQ103 aggreg | PNC inhibitor | IMPase cell inh
COc1ccc2c(c1)O[C@@H](c1cccc(C(F)(F)F)c1)[C@H](OC(=O)NS(=O)(=O)c1ccc(F)cc1)C2=O | - | 0 | 0 | - | - | -
O=c1c(C(c2ccccc2)c2c(O)sc3ccccc3c2=O)c(O)sc2ccccc12 | 10µM | 0 | 0 | 0 | ? | 0
COc1ccc(O[C@H]2C=C[C@@H](c3ccccc3)O[C@@H]2COC(=O)CC/C(C)=N/O[C@@H](C)CN2CCCCc3nc(C)c(C)cc32)cc1 | 16µM | 0 | - | 0 | -83 | -
COC(=O)c1sc(NC(=S)NC(=O)c2cccc(C)c2)nc1C | 0 | 0 | 0[10 µM] | 0 | 0 | -
Cc1noc(C)c1-c1cc(NCc2cccs2)ncn1 | - | 0 | 0 | - | - | -
Cc1nc2ccc(NS(=O)(=O)c3c(C)c(C)cc(C)c3C)cc2s1 | 0 | 0 | 0 | 13µM | 0 | 0
CC(=O)N1CCN(c2nc(-c3ccco3)c3c(c2C#N)CC(C)(C)SC3)CC1 | 0 | 0 | 0 | 13µM | 0 | 0
C=CCn1c(NCCO)nc2sc3c(c2c1=O)CCC3 | 0 | 0 | 0[10 µM] | 0 | -114 | 0
COc1cccc(-c2nccc(NCCc3c[nH]c4ccc(OC)cc34)n2)c1 | - | 0 | 0 | - | - | -
CCCCN1C(=O)N(C)C2C1N(C)C(=O)N2CCCC (stereo not drawn) | 0 | 0 | 0[10 µM] | 0 | -100 | 0
COc1cc(NC(=O)c2cccs2)c(C(=O)OCC(=O)NC(=O)NC(C)(C)C)cc1OC | 0 | 0 | 0 | 0[9.22 µM] | -98 | 0
COc1ccc(NC(=O)c2c(NC(=O)C(F)(F)F)sc3c2CCCCC3)cc1 | - | - | - | - | - | 0
CCCCCCCCC1CO1 (stereo not drawn) | - | 0 | 0 | - | - | -
CCOC(=S)NC(=O)c1sc2ccccc2c1Cl | 0 | ? | 0 | 0 | -109 | 0
COc1ccc2c(c1OC)C(Cc1ccccc1)N1CCc3cc4c(cc3C1C2)OCO4 (stereo not drawn) | - | 0 | 0[1.9 µM] | - | - | 0
CC(=O)OCC(=O)[C@@]12OC3(CCCC3)O[C@@H]1C[C@H]1[C@@H]3CCC4=CC(=O)C=C[C@]4(C)[C@@]3(F)[C@@H](O)C[C@@]12C | 4µM | 0 | - | 0 | 0 | -
COc1ccc(NC(=O)C2CCCN2C(=O)OC(C)(C)C)cc1 (stereo not drawn) | 0 | 0 | 0[10 µM] | 0[9.22 µM] | - | -
C=C[C@H](C)[C@](C)(O)c1ccccc1 | - | 0 | ? | - | - | -
COC(=O)C1=C(C(=O)OC)[C@@H]2Nc3ccccc3[C@@]23C[C@@H](C(=O)OC)N(C(=O)c2cccs2)C3=N1 | - | 0 | ? | - | - | -
COC(=O)c1ccc(C(NC(=O)OCc2ccccc2)/C(F)=C/[C@@H](C)C(=O)N(C)Cc2cccnc2)cc1 (stereo partly drawn) | - | 0 | 0 | - | - | -
O=C(Nc1ccc(C(=O)N2CCOCC2)cc1)Nc1cccc(Cl)c1 | 0 | 0 | 0[10 µM] | 11µM | 0 | -
CC(=O)[C@@]1(O)CC[C@H]2[C@@H]3CCC4=CC(=O)CC[C@]4(C)[C@H]3CC[C@@]21C | 0 | 0 | 0 | 0 | 0 | -
Cn1c(=O)c2c(nc(C(=N)SCC(=O)O)n2C)n(C)c1=O | - | 0 | 0[10 µM] | - | - | -
CC(C)(C)CC(=O)Nc1nnc(-c2cccs2)s1 | 0 | 11µM | 0[10 µM] | 0 | ? | 0[1.84 µM]
O=[N+]([O-])c1ccc(O)c(N=Cc2sc3ccccc3c2O)c1 | 0 | 0 | - | 7.9µM | 0 | -
CSCCC(NC(=O)c1ccc(Cl)cc1)C(=O)OCC(=O)c1ccc[nH]1 (stereo not drawn) | 0 | 0 | 0[10 µM] | 0 | -119.3 | 0
O=C(Cn1nc(C(F)(F)F)c2c1CCC2)Nc1ccccc1C(F)(F)F | 0 | 0 | 0[10 µM] | 0 | -100 | 0
COc1ccc(-n2c(=S)[nH]c3c(oc4ccccc43)c2=O)cc1 | 0 | 6.31µM | 0[10 µM] | 0 | 0 | -
O=C(NC1CCCC1)C(c1ccccc1)N(Cc1ccc2c(c1)OCO2)C(=O)Cc1cccs1 (stereo not drawn) | 0 | 0 | 0[1.9 µM] | 0 | ? | 0

Screening data: PubChem, National Center for Advancing Translational Sciences (NCATS)
